A selection: hits, their analogues and other compounds. The true share with any hit is near 21%.
Pf growth 96h = P. falciparum growth inhibition at 96 hour, primary screen for plastid delayed-death inhibitors | P. falciparum luciferase reporter growth, 96 h | Potency, µM (titrated, usually from 28.7 µM), without a hit: at the highest dose activity change, negative = inhibition, actives largely listed as inhibitors | 320,000 compounds, 6.9% hits; further: potency means the concentration at half of the fitted maximal effect; on the % scale 0 is the no-effect control and ±100 the full control effect
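Luminescence readout: decreased luciferase signal marks inhibited growth of reporter-expressing P. falciparum in infected red cells (2% hematocrit, 0.05% parasitemia final), exposed to compound two generations (96 h, 37 C, 5% CO2).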
Pf growth 48h = inhibits P. falciparum growth in the first generation, 48 h. P. falciparum luciferase growth in erythrocytes, 48 h. Potency, µM (highest dose often 28.7 µM), for inactives: at the top dose activity change, negative = inhibition, usual class: inhibitors. 310,000 compounds, 5.9% hits; further: potency means the concentration at half of the fitted maximal effect; on the % scale 0 is the no-effect control and ±100 the full control effect
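Luciferase-expressing P. falciparum in infected erythrocytes (2% hematocrit, 0.1% parasitemia final) in RPMI 1640/0.5% Albumax were exposed to compound for 48 hours at 37 C, 5% CO2; growth read as luminescence.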
FBPA Giardia inh = inhibitors of Giardia lamblia fructose-1,6-bisphosphate aldolase | A8B2U2 | purified Giardia FBPA | Potency, µM (top dose mostly 59.6 µM), inactives show at the top dose activity, negative = inhibition, usual class: inhibitors | 290,000 compounds, 0.71% hits | AID 2451; further: potency means the concentration at half of the fitted maximal effect; on the % scale 0 is the no-effect control and ±100 the full control effect; nearly all actives have a fitted effect of over 55% in size
Target sequence (A8B2U2 whole entry, looked up): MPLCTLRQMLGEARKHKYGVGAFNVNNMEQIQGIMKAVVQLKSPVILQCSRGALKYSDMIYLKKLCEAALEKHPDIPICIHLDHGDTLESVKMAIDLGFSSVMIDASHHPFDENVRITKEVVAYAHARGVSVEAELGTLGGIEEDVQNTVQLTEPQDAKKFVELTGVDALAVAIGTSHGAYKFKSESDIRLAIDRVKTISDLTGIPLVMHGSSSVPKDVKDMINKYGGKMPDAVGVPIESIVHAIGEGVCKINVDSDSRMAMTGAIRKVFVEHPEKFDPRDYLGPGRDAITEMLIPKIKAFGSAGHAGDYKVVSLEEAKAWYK
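40 nM FBPA preincubated 10 min at RT with compound (up to 57.5 uM final), then substrate plus GAPDH/TPI/NAD/arsenate coupling and diaphorase/resazurin added. Fluorescence read after 20 min at RT, 525/598 nm.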
CHX counter = affects cycloheximide protein synthesis inhibition readout, counter-screen. cell reporter, cycloheximide protein synthesis inhibition counterscreen. max response, %. 300,000 compounds, 12% hits; in the data active means max response mostly above about 13%, no sharp cut-off; inactive means mostly below about 14%; further: read at 38.3 µM for the half of the compounds with a filed dose; 0% is about no effect
NS1 function inh = influenza NS1 inhibition; Potency, µM (series often up to 46.1 µM), for the others: top-dose activity, positive = more growth; 270,000 compounds, 0.4% hits; AID 2326; calls by dose curve; further: potency means the concentration at half of the fitted maximal effect; actives are rising curves; nearly all actives have a fitted effect of over 50% in size
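Compounds were scored for reversing the slow growth caused by influenza A NS1 in S. cerevisiae, measured by optical density at 600 nm. Assay medium contained 2% galactose at pH 6.0; NS1-free yeast of the same strain were the positive control.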
Shiga inhibitor = Shiga toxin inhibition; Vero cells, Shiga toxin protein synthesis inhibition reporter; inhibition, % at 38.7 µM; 290,000 compounds, 9.2% hits; AID 2315; in the data active means inhibition mostly above about 28%, no sharp cut-off; inactive means mostly below about 43%; further: 0% is about no effect
An asterisk follows results filed as active. Unless noted, the call rests on the fitted dose curve; in most records, active means well fitted curve in the direction sought with a large enough effect; inconclusive means small, poorly fitted or top-dose-only effect, or another doubt; inactive means no such curve, though single readings can be large; an effect the other way counts as inactive or inconclusive.

Screening Cc1nc2ccc(NC(=O)Cc3cccc(F)c3)cc2s1 returned Pf growth 96h 87.3%, Pf growth 48h 30.3%, FBPA Giardia inh 1.6%, CHX counter 36.0* and Shiga inhibitor 38.9*.
For COc1ccc(NC(=O)/C(C#N)=C/c2ccc(Br)o2)cc1 the results were Pf growth 96h -13.3%, Pf growth 48h 2.0%, FBPA Giardia inh -7.6%, CHX counter 21.7*, NS1 function inh 14.6% and Shiga inhibitor 52.1*.
Screening COc1ccc(OCc2cc(C(=O)N3C[C@@H](C)O[C@@H](C)C3)no2)c(Cl)c1 returned Pf growth 96h 10.8%, Pf growth 48h 10.1%, CHX counter 40.4*, NS1 function inh -1.0% and Shiga inhibitor 94.4*.
Screening CSc1nc2sc(-c3ccccc3)cc2c(=O)n1N returned Pf growth 96h 354.4%, Pf growth 48h 99.2%, FBPA Giardia inh 3.3%, CHX counter 22.0*, NS1 function inh -0.5% and Shiga inhibitor 48.2.
`Cc1ccc(C(c2nnnn2CC2CCCO2)N2CCN(C)CC2)cc1` (configuration not stated) gave Pf growth 96h 1.6%, Pf growth 48h 19.4%, FBPA Giardia inh -0.2%, CHX counter -2.3, NS1 function inh -1.1% and Shiga inhibitor -6.6.
For O=C(CCCNC(=O)c1ccc(Cl)cc1)Nc1ncccc1O the results were Pf growth 96h 8.28µM*, Pf growth 48h inconclusive, CHX counter -1.5, NS1 function inh 8.1% and Shiga inhibitor 4.4.
For NC(=S)N/N=C/c1cn(-c2ccccc2)nc1-c1cccnc1 the results were Pf growth 96h inconclusive, Pf growth 48h inconclusive, FBPA Giardia inh -7.9%, CHX counter 19.1*, NS1 function inh 1.8% and Shiga inhibitor 21.7.
For OCCN1CCN(c2cc(C(F)(F)F)nc3ccccc23)CC1 the results were Pf growth 96h -2.6%, Pf growth 48h 11.7µM*, FBPA Giardia inh 3.5%, CHX counter -2.5, NS1 function inh inconclusive and Shiga inhibitor -4.0.
For Cn1c2ccccc2c(=O)c2cc(C#Cc3ccccn3)ccc21 the results were Pf growth 96h inconclusive, Pf growth 48h 144.0%, FBPA Giardia inh -5.2%, CHX counter 23.0*, NS1 function inh 6.3% and Shiga inhibitor 10.7.
O=C(Nc1ccc2c(c1)OCO2)N1CCN(c2ccccc2)CC1 was read as Pf growth 96h -10.6%, Pf growth 48h -5.6%, FBPA Giardia inh -0.1%, CHX counter 10.1, NS1 function inh 6.3% and Shiga inhibitor 21.3.
Screening Nc1ccc2nc(-c3cccnc3)[nH]c2c1 returned Pf growth 96h -15.7%, Pf growth 48h inconclusive, FBPA Giardia inh -26.0%, CHX counter 15.1*, NS1 function inh 8.0% and Shiga inhibitor 12.7.
`CCN(CC(=O)Nc1c(F)cccc1F)C(=O)C1=COCCO1` gave Pf growth 96h 34.2% and Pf growth 48h -8.2%.
Screening O=C(O)C1C2C=CC(C2)C1C(=O)NCc1cccs1 (configuration not stated) returned Pf growth 96h 4.15µM*, Pf growth 48h -1.4%, FBPA Giardia inh 4.9%, CHX counter -4.9, NS1 function inh -0.1% and Shiga inhibitor -4.2.
Cc1ccc(C)c(NC(=O)c2cc(-c3cccnc3)nc3ccccc23)c1 was read as Pf growth 96h 32.5%, Pf growth 48h 149.6%, FBPA Giardia inh 1.3%, CHX counter 3.1 and Shiga inhibitor 11.2.
COc1ccc(C(=O)CSc2ncnc3nc[nH]c23)cc1 was read as Pf growth 96h 13.3%, Pf growth 48h -1.2%, FBPA Giardia inh -23.4%, CHX counter 3.0, NS1 function inh 4.8% and Shiga inhibitor 14.2.
Cc1ccc2nc(N(CCN(C)C)C(=O)c3ccc4ccccc4c3)sc2c1 was read as Pf growth 96h -6.0%, Pf growth 48h 13.9%, FBPA Giardia inh -27.4%, CHX counter 24.0, NS1 function inh -19.4% and Shiga inhibitor 16.7.
Cc1ccc(C)c(NC(=O)c2cnn3ccccc23)c1 was read as Pf growth 96h -11.8%, FBPA Giardia inh -6.7%, CHX counter 14.0*, NS1 function inh -91.9% and Shiga inhibitor 66.4.
Cc1c(N(C)S(=O)(=O)c2cc(C(=O)N3CCCC3)ccc2Cl)c(=O)n(-c2ccccc2)n1C was read as Pf growth 96h 4.65µM*, Pf growth 48h 13.1µM*, CHX counter 3.4, NS1 function inh 13.6% and Shiga inhibitor -3.3.
Screening COc1ccc(C2=NN(c3nc(-c4ccc(CNC(C)=O)cc4)cs3)C(c3ccco3)C2)cc1 (configuration not stated) returned Pf growth 96h inconclusive, Pf growth 48h 3.7µM*, FBPA Giardia inh -12.5%, CHX counter 15.9, NS1 function inh 16.3% and Shiga inhibitor 23.3.
For CC1=C(C)CC(C(=O)NCc2ccccc2F)C(C(=O)O)C1 (configuration not stated) the results were Pf growth 96h inconclusive, Pf growth 48h 1.0%, FBPA Giardia inh 9.1%, CHX counter -1.0, NS1 function inh 27.3% and Shiga inhibitor -2.9.
For CCC(C)(CCNC(=O)Cc1ccccc1)c1ccccc1OC (configuration not stated) the results were Pf growth 96h inconclusive, FBPA Giardia inh -3.7%, CHX counter -3.1, NS1 function inh -42.3% and Shiga inhibitor -3.9.
Screening CCn1c(C)c(C(=O)NCCc2ccccc2)c2cc(OC)ccc21 returned Pf growth 96h -14.4%, Pf growth 48h -17.9%, FBPA Giardia inh -1.4%, CHX counter 18.5*, NS1 function inh -2.2% and Shiga inhibitor 18.5.
`O=C(N/N=C/c1ccncc1)C1CC1(c1ccccc1)c1ccccc1` (configuration not stated) gave Pf growth 96h 5.22µM*, Pf growth 48h inconclusive, FBPA Giardia inh -2.6%, CHX counter 1.7, NS1 function inh -7.7% and Shiga inhibitor 11.1.
`Clc1ccccc1CN(Cc1ccco1)Cc1nnnn1C1CCCC1` gave Pf growth 96h 11.7%, Pf growth 48h 7.38µM*, FBPA Giardia inh -17.4%, CHX counter -1.5, NS1 function inh -35.1% and Shiga inhibitor 12.2.
Screening Clc1cccc2c1CN(C1=NCCN1)C2 returned FBPA Giardia inh -0.5%.
For Cc1c(/C=C2\NC(=O)NC2=O)c2ccccc2n1C the results were Pf growth 96h inconclusive, Pf growth 48h -11.7%, FBPA Giardia inh -4.1%, CHX counter -2.6 and NS1 function inh 15.5%.
For O=C(N/N=C/c1ccc2c(c1)OCO2)C(O)c1ccccc1 (configuration not stated) the results were Pf growth 96h inconclusive, Pf growth 48h 69.6%, FBPA Giardia inh 1.7%, CHX counter 59.5*, NS1 function inh 11.5% and Shiga inhibitor 54.1*.
`O=C(NCCc1ccccc1F)C1CCC(=O)N(Cc2ccccc2F)C1` (configuration not stated) gave Pf growth 96h 51.3%, Pf growth 48h 20.1%, CHX counter 18.2*, NS1 function inh 8.4% and Shiga inhibitor 25.2*.
`COc1cc(C(=O)N(C)CCOc2ccccc2)ccc1OCC(=O)Nc1cccc(C(F)(F)F)c1` gave Pf growth 96h -8.7% and Pf growth 48h -20.2%.

Screening data as filed in PubChem BioAssay.
